Data on 32 compounds can be found in PubChem BioAssay (NCATS).

Each structure is given as a SMILES string. Inconclusive results are not listed. A number with no mark means an inactive call. Activity calls are given as the source filed them. The call rests on the fitted dose curve; in most records, active means well fitted cell-killing curve with a large enough effect; inconclusive means small, poorly fitted or top-dose-only effect, or effect the other way; inactive means no such curve, though single readings can be large or run the other way.
Potency means the concentration at half of the fitted maximal effect.

The nature of one test: Quantitative High-Throughput drug screen in 47 multiple myeloma cell lines against the NCATS MIPE library collection: MM1S_ATCC cell viability assay (AID 1918980). Further: nearly all actives have a fitted effect of over 45% in size. The note with it: MM1S myeloma viability, CellTiter-Glo ATP luminescence, 48 h; series mostly up to 45.8 µM; viability (% of control): at the top concentration. The method in brief:
(§1)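 ATP-based CellTiter-Glo luminescence after 48 h drug exposure (37 °C, 5% CO2) of 500 myeloma cells per well. DMSO-only wells set 100% viability, media-only wells 0%; MIPE 4.0 library added by pin tool.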
In the case of `COC(=O)Nc1nc2ccc(C(=O)c3cccs3)cc2[nH]1`, the Potency was 0.0743 µM (active).

For the compound `CC(C(=O)O)c1cccc(C(=O)c2ccccc2)c1` (stereo unspecified), the Potency was 2.96 µM (active).

Regarding `COc1ccc2[nH]cc(CCNC(C)=O)c2c1`, the Potency was 0.372 µM (active).

Consider `CN(C)CCCN1c2ccccc2CCc2ccc(Cl)cc21`, for which the Potency is 0.743 µM (active).

With `COc1nc(C)nc(Cl)c1NC1=NCCN1`, the Potency is 26.4 µM (active).

With `NC(=O)NO`, the Potency was 0.935 µM (active).

Turning to `Cn1cnc2c1c(=O)[nH]c(=O)n2C`, the Potency is 29.6 µM (active).

In the case of `OCCN1CCN(CCCN2c3ccccc3Sc3ccc(C(F)(F)F)cc32)CC1`, the Potency is 2.96 µM (active).

Regarding `OCCN(CCO)c1nc(N2CCCCC2)c2nc(N(CCO)CCO)nc(N3CCCCC3)c2n1`, the Potency was 20.9 µM (active).

As for `CN(C)CCOC(c1ccccc1)c1ccccc1`, the Potency is 10.5 µM (active).

Take `NC12CC3CC(CC(C3)C1)C2`: the Potency is 1.18 µM (active).

On to `CC(C)(Oc1ccc(C2CC2(Cl)Cl)cc1)C(=O)O` (stereo unspecified), for which the Potency was 9.59 µM (active).

For the compound `NC(=O)OCC(COC(N)=O)c1ccccc1`, the Potency was 5.9 µM (active).

As to `C[C@@H]1CC(=O)NN=C1c1ccc(NN=C(C#N)C#N)cc1`, the Potency is 23.5 µM (active).

For `O=c1c(O)c(-c2ccc(O)c(O)c2)oc2cc(O)cc(O)c12`, the Potency is 26.4 µM (active).

Regarding `O=C1c2c(O)ccc(O)c2C(=O)c2c(NCCNCCO)ccc(NCCNCCO)c21`, the Potency is 0.0469 µM (active).

For `CN(C)C(=N)N=C(N)N`, the “viability (% of control)” value is 137%.

For the compound `CS(=O)(=O)Nc1ccc([N+](=O)[O-])cc1Oc1ccccc1`, the Potency is 16.6 µM (active).

In the case of `CCc1cccc2c3c([nH]c12)C(CC)(CC(=O)O)OCC3` (stereo unspecified), the “viability (% of control)” value was 109%.

Regarding `Nc1nnc(-c2cccc(Cl)c2Cl)c(N)n1`, the Potency was 11.8 µM (active).

Regarding `Cn1c(=O)c2[nH]cnc2n(C)c1=O`, the Potency is 23.5 µM (active).

As for `CS(=O)(=O)CCNCc1ccc(-c2ccc3ncnc(Nc4ccc(OCc5cccc(F)c5)c(Cl)c4)c3c2)o1`, the Potency is 0.166 µM (active).

In the case of `COc1ccc2c(c1)c(CC(=O)O)c(C)n2C(=O)c1ccc(Cl)cc1`, the Potency was 18.7 µM (active).

For `CN1CCN(C2=Nc3cc(Cl)ccc3Nc3ccccc32)CC1`, the Potency was 14.8 µM (active).

Turning to `CC(C)NCC(O)COc1ccc(CCOCC2CC2)cc1` (stereo unspecified), the Potency is 16.6 µM (active).

Take `CN1CCC(=C2c3ccccc3CC(=O)c3sccc32)CC1`: the Potency is 16.6 µM (active).

On to `Clc1ccc2c(c1)C(N1CCNCC1)=Nc1ccccc1O2`, for which the Potency is 7.43 µM (active).

For the compound `CN(C)C(=O)C(CCN1CCC(O)(c2ccc(Cl)cc2)CC1)(c1ccccc1)c1ccccc1`, the Potency was 20.9 µM (active).

Regarding `CNCCCC12CCC(c3ccccc31)c1ccccc12`, the Potency is 16.6 µM (active).

As to `COc1cc2nc(N(C)CCCNC(=O)C3CCCO3)nc(N)c2cc1OC` (stereo unspecified), the “viability (% of control)” value is 104%.

On to `CCOC(=O)Nc1ccc(NCc2ccc(F)cc2)nc1N`, for which the Potency is 23.5 µM (active).

In the case of `CC1(CN2CCC(n3c(=O)[nH]c4ccccc43)CC2)OCc2ccccc2-n2cccc21` (stereo unspecified), the Potency is 7.43 µM (active).

Another test can be described thus: Quantitative High-Throughput drug screen in 47 multiple myeloma cell lines against the NCATS MIPE library collection: MM1R_ATCC cell viability assay (AID 1918981). Further: nearly all actives have a fitted effect of over 35% in size. To be noted: MM1R multiple myeloma cells, CellTiter-Glo viability, 48 h; series mostly up to 45.8 µM; viability (% of control): at the top concentration. The method in brief:
as §1
Turning to `CN(C)CCCN1c2ccccc2CCc2ccc(Cl)cc21`, the Potency was 1.48 µM (active).

Consider `COc1nc(C)nc(Cl)c1NC1=NCCN1`, for which the “viability (% of control)” value is 116%.

Regarding `NC(=O)NO`, the Potency is 1.18 µM (active).

`C[C@@H]1CC(=O)NN=C1c1ccc(NN=C(C#N)C#N)cc1`: the Potency was 20.9 µM (active).

Consider `CN(C)C(=N)N=C(N)N`, for which the “viability (% of control)” value was 121%.

As to `CS(=O)(=O)Nc1ccc([N+](=O)[O-])cc1Oc1ccccc1`, the Potency was 20.9 µM (active).

Turning to `CS(=O)(=O)CCNCc1ccc(-c2ccc3ncnc(Nc4ccc(OCc5cccc(F)c5)c(Cl)c4)c3c2)o1`, the Potency is 18.7 µM (active).

With `CN1CCN(C2=Nc3cc(Cl)ccc3Nc3ccccc32)CC1`, the “viability (% of control)” value is 93.3%.

Turning to `CC(C)NCC(O)COc1ccc(CCOCC2CC2)cc1` (stereo unspecified), the “viability (% of control)” value is 115%.

With `CNCCCC12CCC(c3ccccc31)c1ccccc12`, the Potency is 29.6 µM (active).

The next test in a line: Quantitative High-Throughput drug screen in 47 multiple myeloma cell lines against the NCATS MIPE library collection: LP1_DSMZ cell viability assay (AID 1918982). Further: nearly all actives have a fitted effect of over 35% in size. The note with it: LP1 myeloma viability, CellTiter-Glo ATP luminescence, 48 h; series mostly up to 45.8 µM; viability (% of control): at the top concentration. The method in brief: as §1
Turning to `NC(=O)NO`, the Potency was 2.64 µM (active).

Take `CC(C)(Oc1ccc(C2CC2(Cl)Cl)cc1)C(=O)O` (stereo unspecified): the “viability (% of control)” value is 94.5% [at 92.2 µM].

Consider `NC(=O)OCC(COC(N)=O)c1ccccc1`, for which the “viability (% of control)” value was 109%.

For `C[C@@H]1CC(=O)NN=C1c1ccc(NN=C(C#N)C#N)cc1`, the Potency is 20.9 µM (active).

Regarding `CCc1cccc2c3c([nH]c12)C(CC)(CC(=O)O)OCC3` (stereo unspecified), the “viability (% of control)” value is 98.5%.

As for `Nc1nnc(-c2cccc(Cl)c2Cl)c(N)n1`, the “viability (% of control)” value is 98.6%.

As to `CN1CCN(C2=Nc3cc(Cl)ccc3Nc3ccccc32)CC1`, the “viability (% of control)” value is 81%.

Consider `CN1CCC(=C2c3ccccc3CC(=O)c3sccc32)CC1`, for which the “viability (% of control)” value is 101%.

With `CNCCCC12CCC(c3ccccc31)c1ccccc12`, the Potency is 20.9 µM (active).

The next test in a line: Quantitative High-Throughput drug screen in 47 multiple myeloma cell lines against the NCATS MIPE library collection: KMS28PE_JCRB cell viability assay (AID 1918983). Further: nearly all actives have a fitted effect of over 35% in size. To be noted: KMS28PE multiple myeloma viability, CellTiter-Glo ATP, 48 h; series mostly up to 45.8 µM; viability, % of DMSO control: at the top concentration. The method in brief:
as §1
In general terms: Cellular ATP, detected with luciferase, serves as a proxy for viable cell number.
Turning to `COC(=O)Nc1nc2ccc(C(=O)c3cccs3)cc2[nH]1`, the Potency is 0.0059 µM (active).

Take `CC(C(=O)O)c1cccc(C(=O)c2ccccc2)c1` (stereo unspecified): the “viability, % of DMSO control” value is 124%.

As for `COc1ccc2[nH]cc(CCNC(C)=O)c2c1`, the “viability, % of DMSO control” value was 116%.

For `COc1nc(C)nc(Cl)c1NC1=NCCN1`, the “viability, % of DMSO control” value is 113%.

For `OCCN1CCN(CCCN2c3ccccc3Sc3ccc(C(F)(F)F)cc32)CC1`, the Potency is 18.7 µM (active).

Consider `OCCN(CCO)c1nc(N2CCCCC2)c2nc(N(CCO)CCO)nc(N3CCCCC3)c2n1`, for which the Potency is 20.9 µM (active).

As for `CN(C)CCOC(c1ccccc1)c1ccccc1`, the “viability, % of DMSO control” value was 121%.

As to `O=c1c(O)c(-c2ccc(O)c(O)c2)oc2cc(O)cc(O)c12`, the “viability, % of DMSO control” value is 160%.

For `CN(C)C(=N)N=C(N)N`, the Potency is 0.833 µM (active).

In the case of `Cn1c(=O)c2[nH]cnc2n(C)c1=O`, the “viability, % of DMSO control” value was 122%.

Regarding `CN1CCC(=C2c3ccccc3CC(=O)c3sccc32)CC1`, the “viability, % of DMSO control” value was 133%.

Take `Clc1ccc2c(c1)C(N1CCNCC1)=Nc1ccccc1O2`: the Potency is 18.7 µM (active).

In the case of `CN(C)C(=O)C(CCN1CCC(O)(c2ccc(Cl)cc2)CC1)(c1ccccc1)c1ccccc1`, the Potency was 14.8 µM (active).

In the case of `CNCCCC12CCC(c3ccccc31)c1ccccc12`, the Potency is 23.5 µM (active).

With `CCOC(=O)Nc1ccc(NCc2ccc(F)cc2)nc1N`, the “viability, % of DMSO control” value was 130%.
